12-LOX inh – Primary qHTS assay for inhibitors of human arachidonate 12S-lipoxygenase (ALOX12): Round 2; 1.1% of 580,000 active; AID 1671190, 2021; Polyunsaturated fatty acid lipoxygenase ALOX12 (Homo sapiens), P18054; purified 12hLO, xylenol orange hydroperoxide absorbance; Potency, µM (top dose mostly 108 µM), usual class: inhibitors
Target sequence (P18054 whole entry, looked up): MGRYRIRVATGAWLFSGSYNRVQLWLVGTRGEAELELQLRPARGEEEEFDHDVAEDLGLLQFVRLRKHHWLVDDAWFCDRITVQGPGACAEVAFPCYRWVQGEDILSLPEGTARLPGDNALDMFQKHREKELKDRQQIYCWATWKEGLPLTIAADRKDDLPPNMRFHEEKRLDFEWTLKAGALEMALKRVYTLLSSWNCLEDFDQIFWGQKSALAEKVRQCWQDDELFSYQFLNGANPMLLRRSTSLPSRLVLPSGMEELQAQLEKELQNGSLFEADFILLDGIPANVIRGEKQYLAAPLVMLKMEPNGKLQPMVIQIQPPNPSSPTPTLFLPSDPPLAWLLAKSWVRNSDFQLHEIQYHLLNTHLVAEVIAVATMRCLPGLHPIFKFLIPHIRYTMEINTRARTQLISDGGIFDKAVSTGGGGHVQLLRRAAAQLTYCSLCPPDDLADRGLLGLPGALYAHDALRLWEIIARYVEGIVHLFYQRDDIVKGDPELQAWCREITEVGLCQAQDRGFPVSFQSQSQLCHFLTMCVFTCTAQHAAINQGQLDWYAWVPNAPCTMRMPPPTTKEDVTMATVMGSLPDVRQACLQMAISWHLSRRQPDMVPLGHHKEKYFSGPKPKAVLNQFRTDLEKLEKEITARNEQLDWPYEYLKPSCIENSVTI
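Purified human 12hLO at 150 nM in 25 mM Hepes, 0.01% Triton X-100, pH 7.0, preincubated 15 min at room temperature with compound. Reaction started with 40 uM arachidonic acid, 30 min at room temperature. Hydroperoxide measured by Fe-xylenol orange, 573/405 nm absorbance ratio.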
HT1080-NT tox – qHTS for induction of synthetic lethality in tumor cells producing 2HG: qHTS for the HT-1080-NT fibrosarcoma cell line. HT-1080-NT fibrosarcoma viability, CellTiter-Glo ATP luminescence, 48 h. Potency, µM (top dose mostly 46.1 µM), most hits filed as cytotoxic. 1.6% of 360,000 active. AID 686970, 2013;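 also: NT is the 2HG producing partner of a matched IDH1 knockdown line; nearly all actives have a fitted effect of over 55% in size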
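HT-1080-NT; 750 cells/well; 5% FBS RPMI; 48 h compound, 37 degrees C; CellTiter-Glo luminescence; curve fitting and curve-class assignment.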
TDP1 cell noCPT – qHTS for Inhibitors of human tyrosyl-DNA phosphodiesterase 1 (TDP1): qHTS in cells in absence of CPT. DT40 Tdp1-/- hTDP1 cells, no CPT, ATP luminescence, 48 h. Potency, µM (titrated, usually from 46.2 µM), usual class: inhibitors. 15% of 420,000 active. AID 686978, 2013; also: nearly all actives have a fitted effect of over 55% in size
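A cellular qHTS used chicken DT40 cells lacking endogenous Tdp1 but carrying stably transfected human TDP1. Compounds were applied without camptothecin, and cell growth kinetics were judged by ATP-dependent luminescence after ≥48 hr.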
HT1080 IDH1KD tx – qHTS for induction of synthetic lethality in tumor cells producing 2HG: qHTS for the HT-1080-IDH1KD cell line. AID 686971, 2013. 2% of 360,000 active. Potency, µM (titrated, usually from 46.1 µM), hits mostly cytotoxic. HT-1080 IDH1 knockdown viability, ATP luminescence, 48 h
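CellTiter-Glo luminescence after 48 h compound exposure at 37 degrees C of IDH1-knockdown HT-1080 cells in 5% FBS RPMI. %Activity scaled between DMSO wells and cell-free media wells, with curves fitted and assigned curve classes.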
IL1B secr inh – qHTS for Inhibitors of Inflammasome Signaling: IL-1-beta AlphaLISA Primary Screen. THP-1 LPS/ATP IL-1B secretion, AlphaLISA, 16 h; active compounds read low. activity change, % at 57.5 µM. 4.7% of 360,000 active. AID 743279, 2014; in the data active = activity change below about -50%; inconclusive = mostly about -30% to -49%
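Secreted IL-1B measured by AlphaLISA bead assay after 16 h compound exposure of THP-1 cells; compounds (final up to 57.5 uM) added 1 h before LPS (250 ng/mL) and ATP (1.25 mM) stimulation; lower signal means less secretion.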
TDP1 cell CPT – qHTS for Inhibitors of human tyrosyl-DNA phosphodiesterase 1 (TDP1): qHTS in cells in presence of CPT. Potency, µM (series often up to 46.2 µM), actives largely listed as inhibitors. 12% of 420,000 active. chicken DT40 Tdp1-/-;hTDP1 cells + 20 nM CPT, ATP luminescence, 48 h. AID 686979, 2013; also: nearly all actives have a fitted effect of over 55% in size
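Chicken DT40 Tdp1-/- cells complemented with human TDP1, 400 cells/well, exposed to compounds plus 20 nM camptothecin for at least 48 h at 37 C; viability read as ATP content by CellTiter-Glo luminescence.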
A number is an active result; n = inactive; u = inconclusive; x = no result shown. Only a selection was taken, and hits are over-represented in it overall. Unless noted, calls follow the shape of the dose curve; as a rule, active = well fitted curve in the direction sought with a large enough effect; inconclusive = small, poorly fitted or top-dose-only effect, or another doubt; inactive = no such curve, though single readings can be large; an effect the other way counts as inactive or inconclusive.

SMILES	12-LOX inh	HT1080-NT tox	TDP1 cell noCPT	HT1080 IDH1KD tx	IL1B secr inh	TDP1 cell CPT
O=C(Nc1ccc(I)cc1C(F)(F)F)c1cc(Cl)ccc1Cl	n	x	x	x	x	x
Nc1cccc(S(=O)(=O)c2cccc(N)c2)c1	n	n	n	n	n	n
COc1ccc(-c2nc(C#N)c(N3CCc4ccccc4C3)o2)cc1OC	n	u	13µM	n	-52	29µM
CC(C(=O)OCC(=O)c1ccc([N+](=O)[O-])cc1)N1C(=O)C2C3CCC(C3)C2C1=O (stereo unspecified)	n	n	u	n	n	16µM
CC(C=CC(O)=C1C(=O)CNC1=O)=C[C@@H](C)C1OC2(C)OC(C(=O)C3O[C@@]32C)C1C (stereo partly specified)	n	n	n	n	n	n
O=C(Nc1ccc(F)cc1)N1CCN(C/C=C/c2ccccc2)CC1	n	n	29µM	n	n	u
N#C/C(=C/c1ccccc1Cl)c1nc2ccccc2c(=O)[nH]1	n	x	n	x	x	n
C/C(CCc1oc2ccc(Br)cc2c1-c1ccc(C)o1)=N\O	11µM	x	x	x	x	x
CC(=O)N1c2ccc(S(=O)(=O)N3CCC(C(=O)Nc4cccc(C)c4)CC3)cc2CC1C (stereo unspecified)	n	n	u	n	n	16.4µM
N#Cc1cccc(Cn2cc(C(F)(F)F)ccc2=O)c1	n	n	n	n	n	n
COc1ccc(N2CCN(c3oc(-c4ccc(OC)c(OC)c4)nc3C#N)CC2)cc1	n	n	18µM	n	n	u
O=C(NCc1cc(F)cc(F)c1)c1nc(-c2ccc(F)cc2)c2ccccn12	n	x	x	x	x	x
O=S(=O)(c1ccc(C(F)(F)F)cc1)N1CCN(Cc2nc3ccccc3o2)CC1	n	x	x	x	x	x
COc1ccc(C)c2sc(N(CCCN(C)C)C(=O)c3ccc(S(=O)(=O)N(C)C)cc3)nc12	n	n	n	n	u	u
O=C(Nc1cccc2c1CCCC2)c1ccccc1Cl	u	n	n	n	n	n
CCc1c(C)sc(NC(=O)c2ccc(C)s2)c1C(N)=O	n	x	x	x	x	x
COc1ccc(-c2nc(CNS(=O)(=O)c3cccc(F)c3)cs2)cc1	n	x	14.6µM	x	x	n
CN(C)C[C@@H]1CN(C2CCOCC2)C[C@H]1NC(=O)c1n[nH]c2ccccc12	n	x	x	x	x	x
O=C(CCCN1C(=O)/C(=C/c2cccc(Br)c2)SC1=S)Nc1ccccn1	n	n	u	n	u	u
Cc1ccc(Nc2nc(COC(=O)c3ccc4c(c3)C(=O)N(c3ccccc3C)C4=O)cs2)cc1	n	x	x	x	x	x
Cc1cccc(C)c1-n1nnnc1C1c2ccccc2C(=O)N1CCc1ccccc1F (stereo unspecified)	n	n	16µM	n	n	u
O=C(Cn1c(SCCOc2ccccc2)nc2ccccc21)N1CCOCC1	n	x	n	x	x	n
COc1ccc(NC(=O)CN(C)C(=O)c2ccc3c(c2)CC(c2ccccc2)OC3=O)cc1 (stereo unspecified)	u	n	16.4µM	n	n	25.9µM
Cc1ccc(-n2nnnc2SCc2nc3ccccc3o2)cc1C	n	x	x	x	x	x
CN(C)/C=N/c1ncc(C(=O)c2ccc(-c3ccccc3)cc2)s1	n	n	u	n	-52.5	n
SMILES	12-LOX inh	HT1080-NT tox	TDP1 cell noCPT	HT1080 IDH1KD tx	IL1B secr inh	TDP1 cell CPT
CCN(CC)C(=O)[C@@H]1CCC[C@@H](NCc2cccc3c2OCO3)CN(C)C(=O)C1	n	x	x	x	x	x
NCC1CCN(c2nc3ccccc3c3c2CCCC3)CC1	u	n	12µM	u	-95	21µM
COc1cccc(NS(=O)(=O)c2ccc3[nH]cc(C(=O)NCCC(C)C)c(=O)c3c2)c1	n	12µM	15µM	u	n	10µM
CC(C)NC(=O)CN1C(=O)NC(c2ccccc2)C2=C1COC2=O (stereo unspecified)	n	x	x	x	x	x
COc1ccc(NC(=O)C2(C)CCN2CCc2ccccc2)cc1OC (stereo unspecified)	n	n	u	n	n	u
COc1ccc(NC(=S)N2CCC(C(=O)c3ccc(C)cc3)CC2)cc1	u	n	8.2µM	n	n	u
CC1=C(C(=O)N(C)C)CC(CC(=O)NC(c2ccccc2)c2ccccc2)C(=O)N1Cc1ccc(C(C)(C)C)cc1 (stereo unspecified)	n	u	23.1µM	n	n	u
Cc1ccc(S(=O)(=O)/N=C2\C=C(NS(=O)(=O)c3ccccc3)C(=O)c3ccccc32)c(C)c1	u	n	u	n	n	15µM
COCC(=O)N1C[C@@H]2CCCN3CCC[C@@H]([C@H]23)[C@H]1CCCC(=O)NCC1CC1	n	x	x	x	x	x
COc1cccc(CN2C[C@@H]3C(=O)N(CCCN4CCCC4=O)C(=O)[C@@H]3C2)c1	n	x	x	x	x	x
COc1ccc(C(=O)N2CCC(n3cc(-c4nc(C(C)C)no4)nn3)CC2)cc1OC	n	x	x	x	x	x
O=[S+]([O-])(Nc1ccccc1)c1ccc2c(c1)OCCN(Cc1cncnc1)C2	n	x	x	x	x	x
O=C(CCn1cccn1)Nc1cccc(C(F)(F)F)c1	n	x	n	x	x	n
CC1CN(c2nc3ccccc3nc2SCC(=O)Nc2ccc(F)cc2)CC(C)O1 (stereo unspecified)	n	n	u	n	n	15µM
COc1ccc(CCc2nc3nccc(-c4cccc(OC)c4)n3n2)cc1	n	x	x	x	x	x
CC(=O)c1cn(CC(=O)Nc2ccccc2F)c2ccccc12	n	n	12µM	n	n	18µM
CC1(C)CC(N(Cc2ccc(F)cc2)C(=O)c2ccc(F)cc2)CCO1 (stereo unspecified)	n	n	u	n	n	n
CCc1ccc(-c2nc(CSCC(=O)NCc3ccco3)c(C)o2)cc1	n	u	u	n	n	u
